Results on 66 molecules are retold here after PubChem BioAssay AID1671190 (National Center for Advancing Translational Sciences (NCATS), 2021).

The campaign covered roughly 580,000 compounds. About 6,100 (1.1%) were called active. Where a call stands in place of a potency, no number is given. Another 15% or so got no clear call; they are omitted. Calls follow the shape of the dose curve; as a rule, active = well fitted inhibition curve with a large enough effect; inconclusive = small, poorly fitted or top-dose-only effect, or another doubt; inactive = no such curve, though single readings can be large or run the other way. This excerpt belongs to a sample that is enriched for actives.
Potency is read from the fitted curve at half-maximal effect.

Sequence of Polyunsaturated fatty acid lipoxygenase ALOX12 (Homo sapiens) (P18054 whole entry, looked up): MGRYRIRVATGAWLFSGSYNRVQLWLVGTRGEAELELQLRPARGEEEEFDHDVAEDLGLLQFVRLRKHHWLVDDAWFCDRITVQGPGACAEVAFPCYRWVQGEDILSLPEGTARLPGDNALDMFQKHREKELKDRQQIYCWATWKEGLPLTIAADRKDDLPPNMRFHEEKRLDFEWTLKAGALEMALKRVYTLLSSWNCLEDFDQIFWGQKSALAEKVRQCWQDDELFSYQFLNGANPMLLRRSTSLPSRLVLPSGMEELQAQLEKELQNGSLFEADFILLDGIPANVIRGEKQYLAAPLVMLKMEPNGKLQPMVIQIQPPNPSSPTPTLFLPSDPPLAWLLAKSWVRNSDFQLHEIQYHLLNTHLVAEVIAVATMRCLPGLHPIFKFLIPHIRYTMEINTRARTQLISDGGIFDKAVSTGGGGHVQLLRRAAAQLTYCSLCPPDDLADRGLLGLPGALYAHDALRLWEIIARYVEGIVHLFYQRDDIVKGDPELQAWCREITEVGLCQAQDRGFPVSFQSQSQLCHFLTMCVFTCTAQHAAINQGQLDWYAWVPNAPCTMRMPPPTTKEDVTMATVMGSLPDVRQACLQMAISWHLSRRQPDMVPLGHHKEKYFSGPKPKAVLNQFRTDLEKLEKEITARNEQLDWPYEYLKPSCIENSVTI

The target of this assay is Polyunsaturated fatty acid lipoxygenase ALOX12 (Homo sapiens) (UniProt P18054). In words: Primary qHTS assay for inhibitors of human arachidonate 12S-lipoxygenase (ALOX12): Round 2. The note with it: purified 12hLO, xylenol orange hydroperoxide absorbance; series mostly up to 108 µM. From the text:
Assay Provider: Theodore R. Holman Ph.D. University of California, Santa Cruz, California Human lipoxygenase 12hLO is a member of the closely related lipoxygenase family of enzymes which catalyze the site-specific oxidation of arachidonic acid to various hormone precursor molecules and as such is a candidate for drug development in a variety of disease areas, such as cancer and inflammation. Inhibition of 12hLO activity was screened by utilizing arachidonic acid as a substrate. The extent of hydroperoxide product formation was measured by a secondary chromogenic reaction in which xylenol orange (XO, Sigma-Aldrich, cat. number 39,818-7) reacts with the ferric ions produced from the reaction between the hydroperoxide and ferrous ions. The Fe (III)-XO complex is characterized with red-shifted absorbance at 560 nm. A purified preparation of human 12hLO was supplied by Dr. Holman laboratory, University of California, Santa Cruz.
PROTOCOL TABLE SEQUENCE No. (e.g., 1, 2, 3, etc.); […] (e.g., Cells, Incubation, Reagent, etc.); VALUE; DESCRIPTION 1; Enzyme; 3 uL; 150 nM 12hLO enzyme solution dispensed in 1536-well Greiner black, clear bottom plates. 2; Compound; 23 nL; compounds and controls were added. 3; Incubate; 15 min; room temperature. 4; Substrate; 1 uL; 40 uM arachidonic acid (final concentration). 5; Incubate; 30 min; room temperature. 6; Reagent; 4 uL; Fe-XO solution was added to each well. 7; Incubation; 30 min; room temperature 8; Detector; absorbance; Read 1 at 405 nm absorbance using ViewLux (Perkin-Elmer) CCD imager. 9; Detector; absorbance; Read 2 at 573 nm absorbance using ViewLux (Perkin-Elmer) CCD imager. NOTES (numbers refer to sequence above) 1; 150 nM 12hLO (final concentration) in buffer solution (25 mM Hepes, 0.01% Triton X-100, pH 7.0) was dispensed in columns 1, 2, 5-48. Column 1 is neutral (100% activity). Buffer only was dispensed in columns 3 and 4 as no enzyme negative controls. The plates were covered with metal lids with gas-exchange holes. 2; Compounds were pin transferred via a Kalypsys Pin Tool (Wako USA) in column 5-48. Control compound was transferred in column 2, titration of nordihydroguaiaretic acid (NDGA, Sigma-Aldrich, N5023) with top concentration of 20 mM in DMSO then 1:3 dilution in duplicate. Dilution factor of 23 nL into 4 uL final assay volume. 3; Covered assay plates were incubated for 15 min at room temperature. 4; Substrate was added to start the reaction; 40 uM arachidonic acid (Sigma-Aldrich, St. Louis, MO) was dispensed throughout the plate. 6; Chromogenic detection reagent solution (divalent iron/xylenol orange, Fe-XO) was added to each well: 200 uM xylenol orange, 300 uM ferrous ammonium sulfate prepared freshly in 50 mM sulfuric acid. 8, 9; Two absorbance readouts were obtained at 405 nm and at 573 nm using a ViewLux high-throughput CCD plate imager (Perkin-Elmer). The 573 to 405 (Read 2 / Read 1) absorbance ratio was used to compute reaction progress.
For orientation: In qHTS, concentration-response curves come from the screen itself.
Regarding `Cc1ccc(NC(=S)NC(=O)c2ccc(-c3ccccc3)cc2)c(C)c1`, the Potency is 17.8 µM (active).
As for `CC1(C)[C@H]2CC[C@@H](CNC(=O)c3ccccc3F)[C@@H]1C2`, the entry is “inactive”; as for `O=C([C@@H]1C[C@H](F)CN1C(=O)Nc1cc(F)cc(F)c1)N1CCCCC1`, “inactive”; as for `COc1ccc(-c2cn(-c3ccc(OC)cc3)c(=S)[nH]2)cc1`, 25.1 µM (active).
As for `CC1CCN(CCCNC(=O)c2cc(=O)c3ccccc3o2)CC1`, the Potency result is “inactive”.
The same measure for `O=C1C(Cl)=C(Oc2ccccc2)C(=O)c2ccccc21`: 11.2 µM (active); for `COc1ccc(C(=O)/C=C/c2cccc(OC(=O)C3CC3)c2)cc1`: “inactive”; for `COc1ccc(Cc2nnc(SCc3nc4ccccc4c(=O)[nH]3)n2CC(C)C)cc1`: “inactive”.
With `Cc1oc(-c2nc(C#N)c(N3CCCCCC3)o2)cc1S(=O)(=O)N1CCCCC1`, the Potency entry was “inactive”.
As for `CC1=C(C(=O)OC(C)C)C(c2ccncc2)c2c(nc(SCc3ccccc3)[nH]c2=O)N1` (stereo unspecified), the entry is “inactive”; as for `CCc1ccc(C=C2SC(=S)NC2=O)cc1`, 10.9 µM (active); as for `CCCOc1ccc(C2C(C(=O)c3ccc(C)o3)=C(O)C(=O)N2CCCn2ccnc2)cc1` (stereo unspecified), “inactive”.
The same measure for `COc1ccc(C(=O)c2sc(Nc3cccc(F)c3)nc2N)cc1`: “inactive”; for `Cc1cccc(N2CCN(C(=O)c3ccccc3NC(=O)C3CCCCC3C(=O)O)CC2)c1` (stereo unspecified): “inactive”.
As for `NC(=O)[C@@H](Cc1ccccc1)NC(=O)C1=C[C@@H](NS(=O)(=O)c2cccc(C(F)(F)F)c2)[C@@H](O)[C@H](O)C1`, the entry is “inactive”; as for `c1ccc(CNc2ncncc2-c2cccnc2)cc1`, 39.8 µM (active).
As for `O=C(O)/C=C/c1ccccc1Cl`, the Potency entry was “inactive”.
As for `CO[C@@H]1COCC[C@H]1NC(=O)CCCc1nc(-c2ccccc2C)no1`, the entry is “inactive”; as for `Cc1nc2nc(CC(=O)NCc3ccccc3)nn2c(C)c1Cc1ccc(Cl)cc1`, “inactive”.
The same measure for `CCS(=O)(=O)N(C)CCCNC(=O)c1cn(C)c2ccccc12`: “inactive”; for `CN(Cc1ccc(F)cc1F)C(=O)COc1ccc2ccc(=O)oc2c1`: “inactive”.
Turning to `O=C(Nc1ccc(S(=O)(=O)Nc2ncccn2)cc1)c1cncc(Br)c1`, the Potency entry is “inactive”.
The same measure for `CCc1cccc(NC(=O)CC(C)C)c1`: “inactive”; for `O=C(CCn1ccc(=O)[nH]c1=O)N[C@@H]1COCC[C@@H]1OCc1ccccc1`: “inactive”; for `CCN(C(=O)CCc1c[nH]c2ccccc12)c1ccc(F)cc1`: “inactive”.
On to `CCOC(=O)COc1ccc2c(=O)c(-c3ccc(OC)c(OC)c3)c(C)oc2c1`, for which the Potency result is “inactive”.
As for `CCOc1cccc(/C=N/N2C(=O)CSC2=S)c1O`, the figure is 31.6 µM (active).
The same measure for `CC(C)(C)NC(=O)C(Sc1ccccc1)c1ccccc1` (stereo unspecified): “inactive”.
In the case of `COc1ccccc1C(=O)N1CCc2c(nc3cc(-c4ccccc4Cl)[nH]n3c2=O)C1`, the Potency entry was “inactive”.
Consider `O=C(Nc1ccnc(Cl)c1)C1CC2CCC1C2` (stereo unspecified), for which the Potency result is “inactive”.
The same measure for `Cc1ccc(CSc2nc(-c3ccccc3)c(C#N)c(=O)[nH]2)cc1`: 39.8 µM (active).
In the case of `O=C(CSc1ncccn1)N1CCCC1`, the Potency result was “inactive”.
As for `O=C(Nc1cccnc1)c1cc(-c2ccc(F)cc2)nc2ccccc12`, the entry is “inactive”.
The same measure for `O=C(OCc1cn([C@@H]2C[C@H](c3ccc(Cl)cc3)N(Cc3cccs3)C[C@H]2O)nn1)c1ccccc1`: “inactive”; for `CC1(C)Cc2ccccc2-c2[nH]c(=S)[nH]c(=O)c21`: 7.94 µM (active); for `CCN(CC(=O)NC(=O)NCC(C)C)C1CC1`: “inactive”.
As for `CC(C)C(=O)NC(NC(=S)Nc1ccccc1)C(Cl)(Cl)Cl` (stereo unspecified), the entry is “inactive”.
Take `O=[N+]([O-])c1cccc(-c2noc([C@@H]3C[C@@H](O)CN3Cc3cccnc3)n2)c1`: the Potency result was “inactive”.
As for `COc1ccc(OC)c(/C=C/C(=O)Oc2ccccc2Cl)c1`, the entry is “inactive”; as for `CN1CCCN(S(=O)(=O)c2ccc3c(c2)CCC3)c2ccccc21`, “inactive”; as for `Clc1ccc(Cn2ncc3c(NCc4cccnc4)ncnc32)cc1`, “inactive”.
The same measure for `Cc1ccc(-c2nn(-c3ccccc3)cc2/C=C2\SC(=S)N(CCCCCC(=O)O)C2=O)o1`: 31.6 µM (active); for `COCc1nc(CCNC(=O)CCc2ccccc2)no1`: “inactive”; for `CC(C)Oc1c(Br)cc(Br)cc1/C=N/NC(N)=S`: 35.5 µM (active).
As for `CCCn1nnc(NC(=O)c2cc3ccccc3cc2OC)n1`, the entry is “inactive”; as for `Cn1cc(CN2CCOC[C@H](Oc3ccc(S(C)(=O)=O)cc3)C2)c2ccccc21`, “inactive”; as for `CCc1cccc2c(C(=O)CSc3nnnn3C3CC3)c[nH]c12`, “inactive”.
Consider `COC(=O)CC(NC(=O)c1ccc2c(c1)OCCO2)c1ccc(F)cc1` (stereo unspecified), for which the Potency result is “inactive”.
The same measure for `CC(C)CCNc1nc(-c2ccc(S(=O)(=O)N3CCOCC3)cc2)cs1`: “inactive”.
The same measure for `CCOc1ccc2[nH]c(=O)c(CN(CCCO)C(C)=O)cc2c1`: “inactive”.
`COc1ccc(-c2cc(N3CCN(C(=O)c4cc(OC)cc(OC)c4)CC3)n[nH]2)cc1`: the Potency entry was “inactive”.
The same measure for `O=C(Cc1ccc(F)cc1)N1CCC(n2cc(-c3nc(-c4ccccc4)no3)nn2)CC1`: “inactive”.
Take `CCN1C(=O)[C@H]2[C@@H](c3ccc(-c4ccc(F)cc4)cc3)N[C@@](Cc3ccccc3)(C(=O)OC)[C@H]2C1=O`: the Potency entry was “inactive”.
As to `CCN(CC)c1ccc(NC(=O)CSc2ncnc3ccccc23)cc1`, the Potency entry is “inactive”.
The same measure for `N#CCCc1c(O)ccc2ccccc12`: “inactive”; for `O=C(COC(=O)c1cnccn1)Nc1ccc(Cl)cc1C(F)(F)F`: 10 µM (active); for `O=c1onc(-c2cccs2)n1Cc1ccccc1`: “inactive”.
Turning to `COc1ccc2c(C)c(CC(=O)Nc3nnc(C)s3)c(=O)oc2c1OC`, the Potency result was “inactive”.
The same measure for `NC(=O)Cc1csc(NC(=O)CCc2ncc(-c3ccc(Cl)cc3Cl)o2)n1`: “inactive”.
Turning to `N#Cc1c(-c2cccs2)nc(SCC(=O)c2ccc(Br)cc2)[nH]c1=O`, the Potency was 7.08 µM (active).
As for `CCC(CO)Oc1cc(NC(=O)c2ccc(Cl)cc2)c2ncn(C(C)C)c2c1` (stereo unspecified), the figure is 3.16 µM (active); as for `CCOC(=O)C[C@H]1c2ccc(C(F)(F)F)cc2S(=O)(=O)N1c1ccccc1`, “inactive”.
The same measure for `Cc1ccc(S(=O)(=O)N2CCOCC2)cc1NC(=O)c1ccncc1`: “inactive”; for `CCN1C(=O)[C@H]2[C@@H](c3ccccc3)N[C@]3(CCCN(Cc4ccc(C)cc4)C3=O)[C@H]2C1=O`: 4.47 µM (active).
The same measure for `COc1ccc(C(=O)NCc2nnc3cc(-c4nc(C)no4)ccn23)cc1`: “inactive”.
As to `Cc1cc(C)c2oc(C(=O)Nc3ccc(S(=O)(=O)N4CCCCCC4)cc3)cc(=O)c2c1`, the Potency entry is “inactive”.
